# Source: PubChem BioAssay (NCATS)
# Results filed as inconclusive are left out. Where a call stands in place of a potency, no number is given. Active and inactive are the calls of the source. Unless noted, calls follow the shape of the dose curve; as a rule, active = well fitted curve in the direction sought with a large enough effect; inconclusive = small, poorly fitted or top-dose-only effect, or another doubt; inactive = no such curve, though single readings can be large; an effect the other way counts as inactive or inconclusive. Peptide text beside a SMILES is read from it.
# Columns and labels:
# [1] = molecular target: Cytochrome P450 3A4 (Homo sapiens) (UniProt P08684); experiment: qHTS Assay for Inhibitors and Substrates of Cytochrome P450 3A4 (AID 884); details: recombinant CYP3A4, Luciferin-PPXE luminescence; series mostly up to 57.1 µM; also: nearly all actives have a fitted effect of over 50% in size
# Method in brief: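 Luminescent readout of luciferin produced by CYP3A4 (20 nM) dealkylation of Luciferin-PPXE, 25 uM (its KM). NADPH-driven reaction ran 60 min at RT after 10 min compound preincubation; data scaled to 57 uM ketoconazole as 100% inhibition.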
# [2] = Confirmation and Secondary Assay for Modulators of Hemoglobin Beta Chain Splicing at IVS2 654 locus (AID 910); details: HeLa EGFP-654 splicing reporter, GFP fluorescence, 48 h; series mostly up to 46.1 µM;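 also: HeLa cells stably carrying EGFP split by mutant beta-globin IVS2-654 intron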
# Method in brief: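 Readout: per-well total peak green fluorescence (488 nm ex, 500–520 nm em) from objects 5–250 µm, reflecting correct splicing of an EGFP-654 reporter. Compounds were applied for 2 days at 37 °C to overnight-plated HeLa EGFP-654 cells; controls were DMSO and 500 nM IVS2-654 PNA.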
# [3] = Confirmation and Secondary Assay for Modulators of Hemoglobin Beta Chain Splicing at IVS2 705 locus (AID 930); details: HeLa EGFP-705 splicing reporter, GFP fluorescence, 48 h; series mostly up to 46.1 µM;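 also: HeLa cells stably expressing the EGFP-705 splicing reporter; GFP fluorescence per well restored by corrected splicing of the IVS2-705 intron in EGFP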
# Method in brief: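 Read-out: total peak GFP fluorescence per well (488 nm excitation, 500-520 nm emission) by laser-scanning cytometry. Cells: HeLa EGFP-705 splicing reporter, 2 days compound exposure in Optimem/2% FCS.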
# [4] = qHTS Assay for Lipid Storage Modulators (AID 1519; calls by dose curve); details: Drosophila S3 cells, BODIPY lipid droplet/cell ratio, laser cytometry, cells loaded with oleic acid; for activity change, negative = inhibition: at 57.5 µM (top of the series)
# Method in brief: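 Cells seeded at 5,000 per well were treated with compounds over a concentration series and loaded with oleic acid (400 uM, as added). Lipid droplet fluorescence (488 nm excitation, 500-530 nm channel) was read by laser-scanning cytometry and normalized to 20 uM Triacsin C.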
# [5] = molecular target: Ubiquitin carboxyl-terminal hydrolase 1 (Homo sapiens) (UniProt O94782); experiment: Inhibitors of USP1/UAF1: Pilot qHTS (AID 504865); details: purified USP1/UAF1, Ub-rhodamine cleavage fluorescence; series mostly up to 114 µM;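 also: rhodamine fluorescence freed from ubiquitin-rhodamine substrate followed over time; top concentration of the series differs between compounds; nearly all actives have a fitted effect of over 35% in size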
# Method in brief: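 In 50mM HEPES pH 7.8 containing 0.5mM EDTA, 1mM TCEP, 0.1 mg/ml BSA and 0.01% Tween-20, 1nM USP1/UAF1 is exposed to compound for 15 min, then Ub-Rho (150nM final) is added and fluorescence is read over time.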
# [6] = measured here: cell count channel max response
# [7] = measured here: lipid channel max response
# Cytochrome P450 3A4 (Homo sapiens), sequence (P08684 whole entry, looked up): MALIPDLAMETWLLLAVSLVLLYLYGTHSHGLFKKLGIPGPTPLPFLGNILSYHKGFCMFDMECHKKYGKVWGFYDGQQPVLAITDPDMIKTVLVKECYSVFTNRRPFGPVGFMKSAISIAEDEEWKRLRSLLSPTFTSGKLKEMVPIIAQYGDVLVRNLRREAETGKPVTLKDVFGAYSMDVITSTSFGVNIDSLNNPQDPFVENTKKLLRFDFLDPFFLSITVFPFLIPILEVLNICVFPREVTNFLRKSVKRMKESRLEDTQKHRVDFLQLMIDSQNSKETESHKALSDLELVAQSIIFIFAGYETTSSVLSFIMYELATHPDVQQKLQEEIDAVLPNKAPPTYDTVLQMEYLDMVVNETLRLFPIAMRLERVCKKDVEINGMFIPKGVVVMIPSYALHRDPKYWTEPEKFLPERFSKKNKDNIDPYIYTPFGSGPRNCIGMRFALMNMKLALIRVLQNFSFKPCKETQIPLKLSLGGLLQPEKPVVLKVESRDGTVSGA
# Ubiquitin carboxyl-terminal hydrolase 1 (Homo sapiens), sequence (O94782 whole entry, looked up): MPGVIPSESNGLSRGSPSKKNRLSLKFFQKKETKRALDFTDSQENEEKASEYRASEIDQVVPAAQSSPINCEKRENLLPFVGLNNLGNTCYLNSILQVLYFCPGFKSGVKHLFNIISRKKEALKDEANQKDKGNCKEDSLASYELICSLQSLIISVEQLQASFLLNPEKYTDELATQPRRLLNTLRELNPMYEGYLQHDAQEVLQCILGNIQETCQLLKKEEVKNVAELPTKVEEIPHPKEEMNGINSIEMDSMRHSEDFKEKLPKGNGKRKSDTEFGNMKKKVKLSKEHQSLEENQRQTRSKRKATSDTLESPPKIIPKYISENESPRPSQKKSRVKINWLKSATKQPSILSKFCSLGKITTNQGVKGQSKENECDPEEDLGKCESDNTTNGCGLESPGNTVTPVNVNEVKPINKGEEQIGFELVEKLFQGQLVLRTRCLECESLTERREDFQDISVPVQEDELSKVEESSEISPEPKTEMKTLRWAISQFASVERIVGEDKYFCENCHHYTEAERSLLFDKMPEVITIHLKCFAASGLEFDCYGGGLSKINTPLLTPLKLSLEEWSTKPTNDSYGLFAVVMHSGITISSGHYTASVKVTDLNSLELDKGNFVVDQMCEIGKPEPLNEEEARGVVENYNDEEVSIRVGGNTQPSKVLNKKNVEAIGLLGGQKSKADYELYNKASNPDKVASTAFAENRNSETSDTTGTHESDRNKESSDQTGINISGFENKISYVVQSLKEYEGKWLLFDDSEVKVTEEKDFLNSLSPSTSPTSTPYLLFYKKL
Structure (SMILES),Potency [1],Potency [2],Potency [3],"activity change, negative = inhibition [4]","max response [4, 6] [%]","max response [4, 7] [%]",Potency [5]
Nc1ncnc2nc(Cl)[nH]c12,inactive,inactive,inactive,2.56% (inactive),-7.94,-3,inactive
Nc1ncnc2c1[nH]c(=O)n2C1OC(CO)C(O)C1O (stereo unspecified),inactive,inactive,inactive,-0.198% (inactive),11.6,24.7,inactive
C=C1CCC(C2CC(=O)OC2=O)C(=O)CCC2C1CC2(C)C (stereo unspecified),inactive,inactive,inactive,4.44% (inactive),19.1,26.1,inactive
COc1ccccc1/C=C\C(=O)O,inactive,inactive,inactive,-2.1% (inactive),4.2,4.2,inactive
Nc1nc2c(nc(Cl)n2C2OC(CO)C(O)C2O)c(=O)[nH]1 (stereo unspecified),inactive,inactive,inactive,3.5% (inactive),20,24.4,inactive
CC(C)=CCc1c(O)cc(C)oc1=O,inactive,inactive,inactive,0.619% (inactive),9.29,11.1,inactive
CC(=O)/C(=C\c1ccccc1)CC(=O)O,inactive,inactive,inactive,9.42% (inactive),12.7,23.6,inactive
CCOc1ccc(C(=O)c2ccc(OC)c(O)c2O)cc1,inactive,inactive,inactive,7.45% (inactive),6.67,16.2,inactive
CC1(C)Oc2ccc3ccc(=O)oc3c2CC1O (stereo unspecified),inactive,inactive,inactive,-1.55% (inactive),16,13.9,inactive
CCOC(=O)c1c(C)cc(O)c(C)c1O,inactive,inactive,inactive,6.04% (inactive),15.9,23.2,inactive
NCCCCC(N)C(=O)NC(Cc1ccc(O)cc1)C(=O)NC(CCCCN)C(=O)O (stereo not drawn) (H-Lys-Tyr-Lys-OH; configuration not given here),inactive,inactive,inactive,1.3% (inactive),3.42,5.58,inactive
C[C@]12CCC3c4ccc(O)cc4CCC3C1CC(O)C2O (stereo partly specified),inactive,inactive,inactive,-4.9% (inactive),6.91,3.96,inactive
COc1ccc2c(=O)c(CC(=O)O)coc2c1,inactive,inactive,inactive,4.63% (inactive),9.56,14.8,inactive
CC1(C)OC2C[C@](O)(C(N)=O)C[C@H](O)[C@H]2O1 (stereo partly specified),inactive,inactive,inactive,3.65% (inactive),15.6,23.7,inactive
CCCCCCCCCCCCCc1ccco1,inactive,inactive,inactive,1.58% (inactive),-6.07,3.51,inactive
CC1=CC2C(C(C)C)CCC(C)(O)C2CC1 (stereo unspecified),inactive,inactive,inactive,-0.741% (inactive),-7.33,-6.55,inactive
CN(C)C1C(=O)C(C(N)=O)=C(O)[C@@]2(O)C(=O)C3=C(O)c4c(O)ccc(Cl)c4C(O)[C@H]3C[C@@H]12 (stereo partly specified),inactive,inactive,inactive,5.54% (inactive),25.6,35.5,inactive
CC(CCC(=O)O)C1CCC2C3CC(O)[C@@H]4CC(O)CC[C@]4(C)C3CC[C@@]12C (stereo partly specified),inactive,inactive,inactive,6.93% (inactive),12.9,20.4,inactive
CC1(C)OC2C(CO)OC(n3cnc4c(=O)[nH]c(N)nc43)C2O1 (stereo unspecified),inactive,inactive,inactive,4.01% (inactive),24,28,inactive
COc1cc(O)ccc1C(C)=O,inactive,inactive,inactive,7.68% (inactive),24.4,34.1,inactive
CCC(C)C(NC)C(=O)O (stereo unspecified),inactive,inactive,inactive,5.09% (inactive),17.4,24.1,inactive
CC(=O)N[C@H](Cc1c[nH]c2ccccc12)C(N)=O,inactive,inactive,inactive,4.6% (inactive),3.77,4.03,inactive
CCCCC(=O)Oc1ccccc1C(=O)O,inactive,inactive,inactive,-0.236% (inactive),5.62,5.3,inactive
